Our source for the composite z-score and composite Z-score values is PubChem BioAssay.

SMILES strings stand for the structures. Activity calls are given as the source filed them.

The target in one test is Albumin (Bos taurus) (UniProt P02769). Nature of the test: compounds binding labelled BSA control protein – biochemical, small-molecule microarray, Alexa647 label, 635/667 nm fluorescence, artefact control for SMM control protein annotation, profiling panel (AID 1118).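 Also: score merges 667 nm emission intensity and signal-to-noise per printed compound spot.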 The settings on record: BSA-A647 binding, fluorescence 635 nm, higher = more signal.
Chain of Albumin (Bos taurus) (P02769 whole entry, looked up): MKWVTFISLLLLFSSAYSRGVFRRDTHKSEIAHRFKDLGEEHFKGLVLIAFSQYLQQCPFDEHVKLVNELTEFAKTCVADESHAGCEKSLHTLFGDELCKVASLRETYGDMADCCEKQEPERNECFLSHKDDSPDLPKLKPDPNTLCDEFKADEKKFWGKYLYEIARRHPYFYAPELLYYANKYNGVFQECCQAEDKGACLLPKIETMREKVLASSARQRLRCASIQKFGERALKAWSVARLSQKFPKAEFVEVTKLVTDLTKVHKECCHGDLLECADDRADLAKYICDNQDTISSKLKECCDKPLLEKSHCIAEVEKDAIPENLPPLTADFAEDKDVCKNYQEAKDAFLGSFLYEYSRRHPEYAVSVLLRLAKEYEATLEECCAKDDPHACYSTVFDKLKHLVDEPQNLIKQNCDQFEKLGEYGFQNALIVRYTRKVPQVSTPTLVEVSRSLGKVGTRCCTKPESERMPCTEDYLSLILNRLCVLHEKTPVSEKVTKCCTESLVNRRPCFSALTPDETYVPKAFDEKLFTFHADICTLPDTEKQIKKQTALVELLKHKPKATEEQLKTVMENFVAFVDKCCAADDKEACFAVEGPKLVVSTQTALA
Test [1] is described as follows: probe aXIP binding to arrayed compounds – biochemical, NeuroSMM set, 635/667 nm fluorescence, primary screen (AID 1119).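 Also: probe is the protein aXip251-270 applied at 1 µg/mL to compound-printed slides; binding of probe to printed compounds measured as 667 nm fluorescence plus signal to noise.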 To be noted: small-molecule microarray, higher = more signal, called active from +8 up or from −8 down.
A short description of test [2]: probe aNOTCH3 binding on compound microarray – biochemical, small-molecule microarray, 635/667 nm fluorescence, primary screen (AID 1120).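 Also: probe is a biotin-tagged antibody raised against NOTCH3 rather than NOTCH3 protein; score merges spot fluorescence near 667 nm with spot signal to noise.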 The settings on record: higher = more signal.
Test [3] in a line: probe aNOTCH2 binding on compound microarray – biochemical, small-molecule microarray, 635/667 nm fluorescence, primary screen (AID 1121).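 Also: score merges feature fluorescence read at 667 nm with its signal to noise.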 The settings on record: higher = more signal.
The target of test [4] is Carbonic anhydrase 2 (Homo sapiens) (UniProt P00918). Nature of the test: compounds binding carbonic anhydrase 2 – biochemical, small-molecule microarray, Alexa647-labelled CAII, profiling panel (AID 1122). The settings on record: CAII-A647 binding fluorescence, higher = more signal.
Test [5] is described as follows: COS7 lysate on small-molecule microarray, probe aHis, 635 nm (AID 1123).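 Also: z-score combines 667nm fluorescence intensity with signal-to-noise per printed compound spot.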 The settings on record: COS7 cell lysate, fluorescence, higher = more signal.
A short description of test [6]: probe aLAP1 signal on lysate-treated microarray – cell lysate, small-molecule microarray, COS7 lysate, primary screen (AID 1124).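 Also: lysate comes from COS7 cells expressing LAP1 and is applied at 0.3 µg/mL; score merges spot fluorescence near 667 nm with signal-to-noise over triplicate slides.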 The settings on record: probe aLAP1, fluorescence, higher = more signal.
A further test relates to Sam68 (KHDRBS1). Nature of the test: compounds binding KHDRBS1 protein – biochemical, small-molecule microarray, 635 nm fluorescence, primary screen (AID 1125).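 Also: score merges 667 nm channel intensity with signal to noise over triplicate slides.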 The settings on record: higher = more signal.
Test [7] concerns Chordin-like protein 2 (CHRDL2). Briefly: compounds binding chordin-like 2 – biochemical, small-molecule microarray, 635 nm fluorescence, primary screen (AID 1126).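 Also: printed compound slides probed with Chrdl2 protein at 4 µg/mL for 1 h at 4 C; score merges 667 nm emission intensity with signal to noise over three replicate slides.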 To be noted: fluorescence 635 nm, higher = more signal.
For test [8], the target named is Concanavalin-A (Canavalia ensiformis) (UniProt P02866). Nature of the test: compounds binding concanavalin A lectin – biochemical, small-molecule microarray, Alexa647 label, 635 nm, artefact control for SMM control protein annotation, primary screen (AID 1127).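 Also: z combines 667 nm emission intensity with signal-to-noise across three replicate slides.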 The settings on record: ConA-A647 binding fluorescence, higher = more signal.
Chain of Concanavalin-A (Canavalia ensiformis) (P02866 whole entry, looked up): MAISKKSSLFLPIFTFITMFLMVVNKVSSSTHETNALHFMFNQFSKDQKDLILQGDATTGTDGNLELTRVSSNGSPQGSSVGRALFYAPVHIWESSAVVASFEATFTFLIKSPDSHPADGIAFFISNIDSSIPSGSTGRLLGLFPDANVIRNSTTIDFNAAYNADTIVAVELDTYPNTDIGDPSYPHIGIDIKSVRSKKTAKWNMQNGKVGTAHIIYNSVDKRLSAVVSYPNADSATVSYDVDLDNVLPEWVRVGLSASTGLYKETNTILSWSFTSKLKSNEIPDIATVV

With `COc1ccc([Si](C)(C)[C@H]2[C@H](CCO)O[C@@]3(C(=O)N(Cc4ccccc4)c4ccc(N5CCOC5=O)cc43)[C@@H]2C)cc1`, the composite z-score is 0.711 in the test with Albumin (Bos taurus); 0.0311 in test [2]; -0.149 in [3]; 0.299 in test [4]; 0.644 in test [5]; -0.174 in test [6]. The composite z-score amounted to 0.832 with Sam68 (KHDRBS1), 0.524 in test [7] and 1.15 in test [8]. Also, the composite Z-score in test [1] was -0.326 (inactive).
As for `CN(C)C(=O)[C@@]1(CCC(=O)OC(C)(C)C)N=C(c2ccc(OCCCO)cc2)O[C@H]1c1ccccc1CN=[N+]=[N-]`, the composite z-score was 1 in the test with Albumin (Bos taurus); -0.0111 in test [2]; -0.0206 in [3]; 0.825 in test [4]; 3.22 in [5]; 0.626 in test [6]. In addition, the composite z-score with Sam68 (KHDRBS1) is 1.29; in test [7], -0.409; in test [8] it was 0.613. Also, the composite Z-score in [1] is -0.181 (inactive).
For the molecule `O=C1C2C=CC(C(O)c3cc(C(F)(F)F)cc(C(F)(F)F)c3)N(Nc3ccccc3F)C2C(=O)N1c1ccccc1` (stereo not given), the composite z-score with Albumin (Bos taurus) was 1.01; in [2], 0.114; in test [3], -0.0005; in test [4] it was 0.752; in test [5], 2.86; in test [6] it was 1.06. The composite z-score in the test with Sam68 (KHDRBS1) is 1.01; in test [7] it was -0.217; in test [8], 0.443. Further, the composite Z-score in test [1] is -0.147 (inactive).
For the molecule `Cc1ccc(S[C@]2(C(=O)NCC(C)C)CC(=O)N(C3Cc4ccccc4C3)[C@@H]2c2ccc(CO)cc2I)cc1`, the composite z-score with Albumin (Bos taurus) is -0.615; in test [2], -0.323; in test [3], -0.188; in [4] it was 0.398; in test [5] it was 0.554; in [6] it was -0.221. In addition, the values for the composite z-score (in the test on Sam68 (KHDRBS1); in [7]; in test [8]) were -0.383, -1.65 and -0.762, respectively. Also, in test [1], the composite Z-score is -0.211 (inactive).
`C[C@]1(C(=O)NCC(F)(F)F)c2ccccc2C(=O)N(Cc2ccccc2)[C@H]1c1ccc(CO)cc1`: the composite z-score with Albumin (Bos taurus) was -1.14; in test [2], -0.221; in test [3], -0.123; in test [4] it was 0.448; in test [5], -0.145; in [6] it was 0.498. In addition, the results for the composite z-score (with Sam68 (KHDRBS1); in test [7]; in test [8]) were -1.22, -1.7 and 0.0038, respectively. Besides, the composite Z-score in test [1] is -0.222 (inactive).
Turning to `O=c1cccc(-c2ccc(F)cc2)o1`, the composite z-score in the test with Albumin (Bos taurus) is 0.445; in test [2] it was 0.176; in test [3], -0.0527; in test [4], -0.114; in test [5], -0.218; in test [6], 0.403. Besides, the composite z-score is 0.501 in the test on Sam68 (KHDRBS1), 0.556 in test [7] and 0.354 in [8]. In addition, the composite Z-score in test [1] is -0.261 (inactive).
With `CC(C)C(=C=CC[C@@H](O)c1cccc(OCCO)c1)C[C@@H](O)COCc1ccccc1`, the composite z-score is 0.15 with Albumin (Bos taurus); -0.0708 in test [2]; -0.0865 in test [3]; 0.763 in [4]; 0.75 in test [5]; 0.102 in [6]. For the same molecule, the composite z-score in the test with Sam68 (KHDRBS1) was -0.0876; in test [7] it was -0.456; in [8], 0.346. Also, the composite Z-score in test [1] is -1.39 (inactive).
Turning to `CC(C)=CCCC(C)=CC(O)C1C=CC2C(=O)N(c3ccccc3)C(=O)C2N1Nc1ccccc1F` (stereo not given), the composite z-score was 0.846 in the test with Albumin (Bos taurus); 0.0258 in test [2]; -0.186 in test [3]; 0.662 in [4]; 1.3 in [5]; 0.561 in [6]. Moreover, the composite z-score was 1.13 with Sam68 (KHDRBS1), -0.308 in test [7] and 1.14 in test [8]. Also, the composite Z-score in [1] was 0.0502 (inactive).
In the case of `Cc1cccc([C@H]2C[C@H]3C(Br)=C[C@@H]2C(=O)[C@]32CO2)c1`, the composite z-score with Albumin (Bos taurus) was -0.904; in test [2] it was -0.125; in [3], -0.16; in [4] it was -0.255; in test [5] it was -0.498; in [6] it was -0.552. For the same molecule, the figures for the composite z-score (in the test on Sam68 (KHDRBS1); in test [7]; in test [8]) were -0.721, 0.563 and -0.051, respectively. Moreover, the composite Z-score in test [1] was 0.289 (inactive).
For `CO[C@H]1O[C@H](CO)[C@@H](OC(=O)Nc2ccc(C#N)cc2)[C@@H]2OC(=O)[C@H](Cc3cccc(Br)c3)C/C=C/C[C@@H](Cc3cccc(Br)c3)C(=O)O[C@@H]12`, the composite z-score is 0.348 with Albumin (Bos taurus); 0.0935 in [2]; -0.0711 in [3]; 0.26 in [4]; 0.913 in test [5]; 0.23 in test [6]. Besides, the composite z-score in the test on Sam68 (KHDRBS1) was found to be 0.697; in [7], 0.116; in test [8], 0.384. For the same molecule, the composite Z-score in test [1] was 0.656 (inactive).
Consider `CCOC(=O)C[C@H]1[C@H](OC(=O)c2ccccc2-c2ccccc2)[C@@H](NC(=O)c2ccccc2)c2cc(OCCCO)ccc2N1C(=O)c1ccccc1`, for which the composite z-score in the test with Albumin (Bos taurus) was 0.505; in test [2], -0.0647; in test [3], -0.019; in test [4] it was 0.666; in test [5] it was 0.677; in [6] it was 0.513. Also, the composite z-score in the test on Sam68 (KHDRBS1) came to 0.42; in [7], 0.116; in test [8] it was 0.178. Besides, the composite Z-score in test [1] is -0.383 (inactive).
On to `COc1cccc(/C=C(\C#N)C(=O)Nc2c(C)n(C)n(-c3ccccc3)c2=O)c1`, for which the composite z-score is 0.998 with Albumin (Bos taurus); -0.053 in [2]; -0.0454 in [3]; 0.767 in [4]; 0.366 in [5]; -0.0921 in [6]. Also, the composite z-score is 0.949 in the test with Sam68 (KHDRBS1), -0.194 in test [7] and 1.14 in [8]. Further, the composite Z-score in [1] is -0.359 (inactive).
Regarding `C=C(COC)C(=O)CC[C@H](OC(C)=O)c1ccc(OCCO)cc1`, the composite z-score with Albumin (Bos taurus) was -0.0592; in [2], -0.0362; in test [3], -0.0971; in [4] it was 0.549; in test [5], 0.523; in [6], 2.46. Moreover, the composite z-score in the test with Sam68 (KHDRBS1) is 0.666; in test [7], 0.569; in test [8] it was 0.488. Moreover, the composite Z-score in [1] was -0.308 (inactive).
Regarding `COc1cc(C(O)C2C=CC3C(=O)N(Cc4ccccc4)C(=O)C3N2n2cnnc2)cc(OC)c1OC` (stereo not given), the composite z-score with Albumin (Bos taurus) came to 0.578; in [2], 0.401; in test [3], 0.202; in [4], 0.686; in test [5] it was 1.1; in [6] it was 1.01. Further, the composite z-score was 0.462 in the test with Sam68 (KHDRBS1), -0.141 in test [7] and 0.458 in test [8]. For the same molecule, the composite Z-score in test [1] is -0.0603 (inactive).
Turning to `C=C(C(=O)CC[C@@H](OC(=O)c1ccccc1-c1ccccc1C(=O)O)c1ccccc1OCCO)C(C)C`, the composite z-score with Albumin (Bos taurus) was 0.287; in [2], -0.0111; in test [3], -0.108; in test [4], 0.734; in test [5] it was 0.418; in test [6], 0.175. Besides, the values for the composite z-score (with Sam68 (KHDRBS1); in test [7]; in test [8]) were 1.21, 0.935 and 0.866, respectively. Further, the composite Z-score in test [1] was -0.28 (inactive).
`CCCC=C(CCC)[C@@H](NC(=O)CCc1ccccc1)c1ccc(C(F)(F)F)cc1`: the composite z-score was 0.964 with Albumin (Bos taurus); 0.265 in test [2]; -0.0095 in [3]; 0.58 in [4]; 2.82 in [5]; 0.0364 in [6]. For the same molecule, the composite z-score is 1.27 in the test on Sam68 (KHDRBS1), -0.153 in test [7] and 1.1 in [8]. Besides, the composite Z-score in test [1] is -0.1 (inactive).
